In PubChem BioAssay AID624263 (National Center for Advancing Translational Sciences (NCATS), 2012):
The campaign covered roughly 410,000 compounds. About 820 (0.2%) were called active. Another 2% or so got no clear call; they are omitted. The call rests on the fitted dose curve; in most records, active means well fitted activation curve with a large enough effect; inconclusive means small, poorly fitted or top-dose-only effect; inactive means flat fitted curve, though single readings scatter; cell line not stated here. This excerpt belongs to a sample that is enriched for actives.

experiment: A Quantitative High throughput Screen to Identify Chemical Modulators of PINK1 Expression; conditions: PINK1 immunofluorescence, high-content cytometry, 24 h; series mostly up to 76.6 µM; activation (PINK1 increase): at the top concentration; further: nearly all actives have a fitted effect of over 65% in size; on activation (PINK1 increase): % of control where 0% means no effect
From the text: The overall goal of this project is to develop new tools for understanding and treating the mitochondrial basis for neurodegenerative disease such as Parkinson's disease (PD). The PINK1 campaign was developed from recent data pointing towards mitochondrial dysfunction as a major contributor to dopaminergic neuron loss. The discovery of PINK1/Parkin mediated mitophagy has highlighted the potential for mitochondrial quality control as a novel target for therapeutic intervention. […] A second aim of this project is the development of chemical probes to study the mechanics of mitochondrial quality control. As the PINK1/Parkin mitophagy pathway is a relative recent discovery, no specific chemical probes are available that modulate the process. Presently, only crude tools that cause nonspecific mitochondrial damage are available. To advance the understanding of mitophagy, specific, well characterized chemicals that target various steps of mitophagy regulation need to be developed. New chemical probes may have the ability to dynamically manipulate mitophagy in model organisms such as rodents and zebrafish, advancing our understanding of the process in development and disease. This HTS campaign seeks to discover an activator of PINK1 expression by modulation at the level of post-translational processing.
The PINK1 assay determines the amount and localization of PINK1 protein in a cell using a combination of immunofluorescence and cell staining. The goal of the assay is to determine small molecules that can increase the expression of Pink1 on or inside the cell's mitochondria (ideally without mitochondrial depolarization) using a stable cell line. Since PINK1 protein is rapidly degraded in un-perturbed cells, compounds that induce the enhancement of PINK1 protein expression are identified by determining PINK1 immunofluorescence in conjunction with a mitochondrial, cell, and nuclear marker post fixation. To facilitate rapid high content screening, the primary assay is run in a decision-based HTS mode where compound titration data collected by laser-scanning microplate cytometers is processed and only promising compound series are passed off for high content drill down.
1 Add cells to black, clear-bottom, low-base 1536-well plates 6 uL (250 cells/well)
2 Incubate in TC incubator (12 hours)
3 Pin compounds or DMSO controls 23 nL (5 concentrations per compound set)
4 Dispense CCCP to control columns
5 Incubate in TC incubator 24 hours
6 Aspirate media and fix cells (5 uL of fixative containing nuclear dye)
7 Incubate 15 minutes at RT
8 Wash in PBSTween (12 uL/well)
9 Wash in PBSTriton (12 uL/well)
10 Aspirate wash and add Blocking buffer (4 uL/well)
12 Aspirate block and add primary antibodies 3.5 (uL/well)
13 Incubate 12 hours at 10 degrees C
14 Wash in PBSTween-20 two times (12 uL/well)
15 Aspirate wash and add secondary antibodies (12 uL/well)
17 Wash in PBSTween (12 uL/well)
18 Wash in PBSTween with cell stain (12 uL/well)
19 Read plates on Acumen EX3 and determine Wells2Cells coordinates
Potency means the concentration at half of the fitted maximal effect.

| Compound | Potency | activation (PINK1 increase) |
| --- | --- | --- |
| CCc1nc2ccccc2c(=O)n1-c1cccc(OC)c1 | – | -3.42% [at 38.3 µM] (inactive) |
| c1ccc(N2CC[C@@]3(CCCNC3)C2)nc1 | – | -0.11% (inactive) |
| COc1cccc(-c2ccc(O)c(CNC3CN4CCC3CC4)c2)n1 (centres undefined) | – | -0.604% (inactive) |
| c1ccc(CN2CC[C@@]3(CCCNC3)C2)cc1 | – | -1.39% (inactive) |
| N#Cc1c(Cl)c(Cl)c(Cl)c(C#N)c1Cl | – | 12.1% (inactive) |
| Cn1cc(/C=C/c2nc3ccccc3c(=O)n2-c2ccccc2)c2ccccc21 | – | 3.72% (inactive) |
| COc1cc([C@@H]2c3cc4c(cc3[C@H](OC(C)=O)[C@H]3COC(=O)[C@H]23)OCO4)cc(OC)c1OC | – | 6.21% (inactive) |
| COc1cccc(N2C(=O)NC(=O)/C(=C\c3cn(C)c4ccccc34)C2=O)c1 | 39.8 µM (active) | – |
| CCOc1ccc(-c2cc(C)[n+](CCN(CC)CC)c(-c3ccc(OCC)cc3)c2)cc1 | 15.8 µM (active) | – |
